In the library only some 19% were active in any assay of this set; here they are far more common.
BCR signal inh: blocks chronic active B-cell receptor signaling; ABC-DLBCL IkBa-CBG/CBR reporter, luminescence ratio, 4 h; Potency, µM (series often up to 46.1 µM), for inactives: at the highest dose activity change, negative = inhibition, actives largely listed as inhibitors; actives 0.05% (n = 340,000); AID 493014; active = well fitted inhibition curve with a large enough effect in the signal ratio, with a control signal flat, not every such curve was filed as active; inconclusive = small, poorly fitted or top-dose-only effect, or effect the other way, or a change in a side signal; the % refers to the signal ratio;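 note: potency is the fitted concentration of half-maximal effect; plate controls were basal doxycycline-induced cells for no effect and cells given 10 µM MG132 for full effect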
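Cell line TMD8 (human ABC DLBCL), stably expressing tet-inducible CBG68-IkBa fusion and CBR; IMDM/0.5% FBS; cpd up to 46 uM; dox induction, 4 h, 37C/5% CO2; dual luminescence; green/red ratio; MG132 control.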
SW480 rereplic: DNA re-replication induction in SW480 cells; AID 624297; Potency, µM (highest dose often 46.1 µM), inactives show at the top dose re-replication activation, hits mostly activators; SW480 DNA re-replication, Hoechst DNA content imaging, 48 h; actives 1.8% (n = 340,000); note: potency is the fitted concentration of half-maximal effect; % of control where 0% means no effect; nearly all actives have a fitted effect of over 55% in size
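Image-based read-out: total Hoechst fluorescence of nuclei (405 nm excitation, 500-530 nm emission), with hits raising the fraction of high-intensity nuclei. SW480 colon cells incubated 48 hr with compounds at 37 C.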
DT40 TDP1 no CPT: qHTS for Inhibitors of human tyrosyl-DNA phosphodiesterase 1 (TDP1): qHTS in cells in absence of CPT; DT40 Tdp1-/- hTDP1 cells, no CPT, ATP luminescence, 48 h; Potency, µM (titrated, usually from 46.2 µM), for inactives: top-dose activity change, negative = growth inhibition, most hits filed as inhibitors; actives 15% (n = 420,000); AID 686978, 2013; note: potency is the fitted concentration of half-maximal effect; % is set by controls: 0 for no effect and ±100 for the full control effect; nearly all actives have a fitted effect of over 55% in size
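Compound effects on proliferation are scored in DT40 Tdp1-/-;hTDP1 cells in the absence of CPT. ATP levels (CellTiter-Glo luminescence) are recorded after a ≥48 hr, 37 °C incubation.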
MCF10A rerep: induces DNA re-replication in MCF 10a normal breast cells; MCF 10A DNA re-replication, Hoechst nuclear intensity, 48 h; Potency, µM (doses to about 46.1 µM), for the others: top-dose activity, positive = re-replication, most hits filed as activators; actives 2.9% (n = 350,000); AID 624296; note: potency is the fitted concentration of half-maximal effect; % of control where 0% means no effect; nearly all actives have a fitted effect of over 50% in size
IL1B secr inh: inflammasome signaling inhibition, IL-1 beta readout; THP-1 LPS/ATP IL-1B secretion, AlphaLISA, 16 h; hits give low values; activity change, % at 57.5 µM; actives 4.7% (n = 360,000); AID 743279; in the data active = activity change below about -50%; inconclusive = mostly about -30% to -49%; note: % is set by controls: 0 for no effect and ±100 for the full control effect
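Secreted IL-1B measured by AlphaLISA bead assay after 16 h compound exposure of THP-1 cells; compounds (final up to 57.5 uM) added 1 h before LPS (250 ng/mL) and ATP (1.25 mM) stimulation; lower signal means less secretion.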
DT40 TDP1 CPT: DT40-hTDP1 cell growth loss with CPT | Potency, µM (highest dose often 46.2 µM), inactives show top-dose activity change, negative = growth inhibition, actives largely listed as inhibitors | AID 686979 | actives 12% (n = 420,000) | chicken DT40 Tdp1-/-;hTDP1 cells + 20 nM CPT, ATP luminescence, 48 h; note: potency is the fitted concentration of half-maximal effect; % is set by controls: 0 for no effect and ±100 for the full control effect; nearly all actives have a fitted effect of over 55% in size
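Chicken DT40 Tdp1-/- cells stably complemented with human TDP1 were seeded at 400 cells/well in medium containing 20 nM camptothecin, exposed to pin-transferred compounds, and grown at 37 °C for at least 48 hr. Viability was read as ATP luminescence.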
Numbers without * were called inactive; i = inactive; u = inconclusive; x = not tested or not shown; [ ] = another dose, or the depositor's remark. Unless noted, calls come from the whole dose curve; as a rule, active = well fitted curve in the direction sought with a large enough effect; inconclusive = small, poorly fitted or top-dose-only effect, or another doubt; inactive = no such curve, though single readings can be large; an effect the other way counts as inactive or inconclusive.

SMILES	BCR signal inh	SW480 rereplic	DT40 TDP1 no CPT	MCF10A rerep	IL1B secr inh	DT40 TDP1 CPT
Cc1cc(NC(=O)c2cccc(S(=O)(=O)N3CCCCC3)c2)no1	u	-1%	-25%	4%	9	-10%
COc1cccc2sc(N(Cc3cccnc3)C(=O)COc3ccccc3)nc12	u	x	-15%	x	x	-19%
Cc1ccc(NC(=O)CSc2ccc3c(c2)OCCO3)nc1	u	-3%	-26%	14%	4	-1%
COc1ccc(OC)c(CNn2c(-c3ccccc3F)nc3ccccc3c2=O)c1	-15%	21%	18µM*	u	-1	u
S=C(Nc1ccc(Br)cc1)NC1CCCC1	u	-1%	21µM*	-1%	-62*	u
COc1ccc(N(C(=O)c2ccccc2C)S(=O)(=O)c2ccc(C)cc2)cc1	x	x	u	x	x	12µM*
C=C1C(=O)[C@]23C[C@H]1CC[C@H]2[C@]1(C)[C@@H](OC(C)=O)CC[C@@](C)(C(=O)OC)[C@H]1C[C@@H]3OC(C)=O	x	x	0.92µM*	x	-116*	0.58µM*
CCOC(=O)C1=C(COC(=O)c2cc(S(=O)(=O)N3CCOCC3)ccc2F)NC(=O)NC1C (configuration not stated)	x	-8%	-6%	6%	-95*	-20%
O=C(COC(=O)c1ccc(CSc2ccc(Cl)cc2)cc1)Nc1ccccc1	1%	u	-15%	3%	0	-8%
NS(=O)(=O)c1ccc(-c2c(-c3ccccc3)sc3ccccc23)cc1	-1%	-22%[9.22 µM]	-13%	u	6	-14%
Cc1nc2ccccc2c2oc(C(=O)N3CCN(c4ccc([N+](=O)[O-])cc4)CC3)cc12	u	u	u	-2%	14	u
C=CCn1c(COc2cc(C)ccc2C(C)C)nnc1SCC(=O)c1c(N)n(C)c(=O)n(C)c1=O	1%	u	23µM*	u	0	u
CCOc1ccc(C(=O)CCC(=O)N2CCN(S(=O)(=O)c3cccc(F)c3)CC2)cc1	1%	5%	-9%	5%	-15	u
FC(F)(F)c1nc2nc(Cl)c(Cl)nc2n1CCCN1CCOCC1	x	x	u	x	-26	-14%
CC(=O)OCC1CC(COC(C)=O)C(COC(C)=O)CC1COC(C)=O (configuration not stated)	x	2%	-11%	-12%	1	-25%
COCc1c(C(=O)N/N=C\c2cccs2)nnn1-c1nonc1N	-1%	-4%	-18%	3%	-68*	9%
CNC(=O)Cn1nc(-c2ccc(Cl)cc2)c2ccccc2c1=O	u	1%	18%	-2%	12	22%
COc1cccc(/C=C2\Oc3cc(OCC(=O)N4Cc5ccccc5C[C@H]4C(=O)O)ccc3C2=O)c1	u	4%	u	13%	14	-29%
Nc1nc(SCn2nnc3ccccc3c2=O)n[nH]1	3%	-1%	2%	1%	-19	-3%
CCn1c(SCC(=O)Nc2ccc(OC)c(OC)c2)nnc1-c1cccs1	u	-11%	-16%	-6%	0	-17%
C[C@H](CO)N1C[C@H](C)[C@@H](CN(C)S(=O)(=O)c2ccc(F)cc2)OCc2cn(nn2)CCCC1=O	x	x	2%	x	20	-11%
O=S(=O)(c1ccc2ncsc2c1)N1CCN(c2nc(-c3cccs3)nc3ccccc23)CC1	x	x	u	x	x	5%
Cc1ccc2cc(CCNC(=O)c3ccc(S(=O)(=O)N4CCCCC4)cc3)c(=O)[nH]c2c1	3%	2%	23µM*	2%	-10	u
COc1cccc(CN2CCc3nc(Nc4ccc5c(c4)OCCO5)ncc3C2)c1OC	x	x	8.2µM*	x	x	21µM*
COc1ccccc1C(c1nnnn1Cc1ccccc1)N1CCN(c2nc3ccccc3s2)CC1 (configuration not stated)	5%	7%	u	17%	-7	u
SMILES	BCR signal inh	SW480 rereplic	DT40 TDP1 no CPT	MCF10A rerep	IL1B secr inh	DT40 TDP1 CPT
COC(=O)C1CCN(C(=O)COC(=O)c2cccc(NS(=O)(=O)c3ccccc3)c2)CC1	2%	-8%	-22%	-1%	4	4%
N#Cc1ccc(/C=C/C(=O)c2ccco2)cc1	-6%	u	10µM*	u	-29	9.2µM*
Cc1cc(C)cc(OCCCn2ccnc2)c1	0%	3%	-9%	-1%	22	-11%
CN(c1ccccc1)c1ccc(/C=C(\CCC(=O)O)c2nc3ccccc3s2)cc1[N+](=O)[O-]	0%	8%	-7%	3%	-6	-10%
CC1CCN(C(=O)c2ccc(NC3=C(Cl)C(=O)N(Cc4ccccc4)C3=O)cc2)CC1	7%	u	12µM*	23µM*	-93*	18µM*
COc1ccc(-n2nc(C(=O)NCC(=O)N3CCN(c4ccc(F)cc4)CC3)c3ccccc3c2=O)c(OC)c1	13%	-6%	u	-2%	-19	21µM*
COc1cc(C(=O)NCCc2sc(-c3cccc(F)c3)nc2C)cc(OC)c1OC	x	x	12µM*	x	x	9.2µM*
COc1ccc2c(c1)C1(Nc3ccccc3-c3nc4ccccc4n31)C(=O)N2C (configuration not stated)	27%	-2%	21µM*	15%	-3	u
CCc1nc(SCC(=O)c2cccs2)c2oc3ccccc3c2n1	10%	-3%	18µM*	u	10	u
COc1cccc(-c2noc(C3CCCN(C(=O)CC(C)(C)C)C3)n2)c1 (configuration not stated)	u	24%	u	0.46µM*	17	16µM*
COc1ccc(NC(=O)CN(C)CC(=O)NCC(=O)Nc2ccc(F)cc2)cc1	-1%	0%	4%	u	10	5%
COc1cc([N+](=O)[O-])ccc1NC(=O)CCS(=O)(=O)c1ccc2c(c1)n(C)c(=O)c(=O)n2C	-2%	13%	7%	-23%	1	5%
CC(C)(C)CC(C)(C)NC(=O)CSCC(=O)Nc1ccc2ccccc2c1	13%	-1%	u	0%	-94*	18µM*
Cc1ccc(-n2ncc3c(=O)[nH]c(SCC(=O)N4CCOCC4)nc32)cc1	-1%	-5%	-20%	26µM*	15	-6%
CN1/C(=C/c2cccc[n+]2CCO)Sc2ccccc21	0%	3%	u	18%	-1	u
